Like-named read-outs stand apart in the source and are kept apart here.
Legend:
Set-up in all cases: species or system human, MV4-11 + K-562 + COLO205 + SK-N-BE2 + OVCAR-8
[1] = tested on: JAK2; details: read-out: apparent Kd, compound concentrations: 100 nM and 1000 nM (sheet 'Samples'), n = 1
[2] = tested on: AKT1; details: read-out: apparent Kd, compound concentrations: 100 nM and 1000 nM (sheet 'Samples'), n = 1
[3] = tested on: BMPR1B; details: read-out: apparent Kd, n = 1
[4] = tested on: CSNK1D; details: read-out: apparent Kd, n = 1
[5] = tested on: RIOK2; details: read-out: apparent Kd, compound concentrations: 100 nM and 1000 nM (sheet 'Samples'), n = 1
[6] = tested on: DDR2; details: read-out: apparent Kd, n = 1
[7] = tested on: EPHA5; details: read-out: apparent Kd, n = 1
[8] = tested on: EPHB1; details: read-out: apparent Kd, n = 1
[9] = tested on: EPHB6; details: read-out: apparent Kd, n = 1
[10] = tested on: MAPK14; details: read-out: apparent Kd; compound concentrations:100 nM and 1000 nM (sheet 'Samples'); n = 1
[11] = tested on: TGFBR1; details: read-out: apparent Kd, n = 1
[12] = tested on: PLK4; details: read-out: apparent Kd, compound concentrations: 100 nM and 1000 nM (sheet 'Samples'), n = 1
[13] = tested on: PRKD2; details: read-out: apparent Kd, compound concentrations: 100 nM and 1000 nM (sheet 'Samples'), n = 1
[14] = tested on: FLT4; details: read-out: apparent Kd, n = 1
[15] = tested on: ACAD8; details: read-out: apparent Kd; compound concentrations: 100 nM and 1000 nM (sheet 'Samples'), CATDS: 1.7028042656885199E-2; n = 1
[16] = tested on: CDK16; details: read-out: apparent Kd, compound concentrations: 100 nM and 1000 nM (sheet 'Samples'), n = 1
[17] = tested on: MAP2K5; details: read-out: apparent Kd; compound concentrations: 100 nM and 1000 nM (sheet 'Samples'), CATDS: 5.3465139975610303E-2; n = 1
[18] = tested on: CDK17; details: read-out: apparent Kd; compound concentrations: 100 nM and 1000 nM (sheet 'Samples'), CATDS: 3.3819881865538602E-2; n = 1
[19] = tested on: CDKL5; details: read-out: apparent Kd, compound concentrations: 100 nM and 1000 nM (sheet 'Samples'), n = 1
[20] = compound concentrations:100 nM and 1000 nM (sheet 'Samples')

Which potency estimated from few doses ([1]; CATDS: 8.0204348967342395E-2) does the source give for COc1ccccc1CNC1=NC(=O)/C(=C/c2ccc3ncccc3c2)S1 [RO4503315-000] here?
The potency estimated from few doses was 755 nM.

For COc1ccc(Nc2nccc(N3CCC(NC(=O)Nc4ccc5c(c4)OCO5)C3)n2)cc1 (stereo not shown) [GSK1379745A], which potency estimated from few doses ([2]; CATDS: 3.7255828319427503E-2) is on record?
Its potency estimated from few doses is 1760 nM.

And the potency estimated from few doses ([3]; compound concentrations: 100 nM and 1000 nM (sheet 'Samples'), CATDS: 0.106136196425884)?
Its potency estimated from few doses is 316 nM.

What about the potency estimated from few doses ([4]; compound concentrations: 100 nM and 1000 nM (sheet 'Samples'), CATDS: 3.4846409929325597E-2) of the same compound?
Its potency estimated from few doses is 2080 nM.

And the potency estimated from few doses ([5]; CATDS: 4.3222091528321002E-2)?
The potency estimated from few doses was 1280 nM.

Which potency estimated from few doses [3, 20] does the source give for CCN(CC)CCOc1ccc(Nc2ncc3cc(-c4c(Cl)cccc4Cl)c(=O)n(C)c3n2)cc1 [SB-601273] here?
The potency estimated from few doses was 239 nM.

And the potency estimated from few doses [6, 20]?
Its potency estimated from few doses is 319 nM.

And the potency estimated from few doses [7, 20]?
Its potency estimated from few doses is 135 nM.

And the potency estimated from few doses [8, 20]?
The potency estimated from few doses was 10.6 nM.

And the potency estimated from few doses [9, 20]?
Its potency estimated from few doses is 175 nM.

What about the potency estimated from few doses [10] of the same compound?
The potency estimated from few doses was 678 nM.

And the potency estimated from few doses [11, 20]?
The potency estimated from few doses was 270 nM.

Nc1nc(-c2cccnc2)c(-c2ccnc3ccccc23)s1 [GW684083X] was tested. Which potency estimated from few doses [4, 20] did it give?
Its potency estimated from few doses is 2190 nM.

Which potency estimated from few doses ([3]; compound concentrations: 100 nM and 1000 nM (sheet 'Samples'), CATDS: 1.5845545997130402E-2) does the source give for CN1C(=O)c2ccccc2N(C)c2nc(Nc3cnn(C4CCNCC4)c3)ncc21 [XMD-17-51] here?
The potency estimated from few doses was 986 nM.

And the potency estimated from few doses ([6]; compound concentrations: 100 nM and 1000 nM (sheet 'Samples'), CATDS: 2.76833558022507E-2)?
Its potency estimated from few doses is 189 nM.

And the potency estimated from few doses ([1]; CATDS: 1.8456350462982201E-2)?
The potency estimated from few doses was 580 nM.

What about the potency estimated from few doses ([12]; CATDS: 4.7474552673817297E-2) of the same compound?
The potency estimated from few doses was 56.7 nM.

And the potency estimated from few doses ([13]; CATDS: 1.4106382440731599E-2)?
The potency estimated from few doses was 1620 nM.

What about the potency estimated from few doses ([11]; compound concentrations: 100 nM and 1000 nM (sheet 'Samples'), CATDS: 2.2276499347081799E-2) of the same compound?
The potency estimated from few doses was 333 nM.

Which potency estimated from few doses ([3]; compound concentrations: 100 nM and 1000 nM (sheet 'Samples'), CATDS: 2.7107507605443299E-2) does the source give for Cc1ccc(O)cc1Nc1ccnc2cc(-c3ccccn3)ccc12.Cl [GW440139A] here?
Its potency estimated from few doses is 941 nM.

And the potency estimated from few doses ([7]; compound concentrations: 100 nM and 1000 nM (sheet 'Samples'), CATDS: 4.7155213926178503E-2)?
Its potency estimated from few doses is 97.2 nM.

And the potency estimated from few doses ([8]; compound concentrations: 100 nM and 1000 nM (sheet 'Samples'), CATDS: 5.4162955802276501E-2)?
The potency estimated from few doses was 67.7 nM.

And the potency estimated from few doses ([11]; compound concentrations: 100 nM and 1000 nM (sheet 'Samples'), CATDS: 4.4422303259643102E-2)?
The potency estimated from few doses was 115 nM.

For Cl.Oc1cccc(Nc2ccnc3cc(-c4ccncc4)ccc23)c1 [GW494601A], which potency estimated from few doses ([3]; compound concentrations: 100 nM and 1000 nM (sheet 'Samples'), CATDS: 3.10657492682959E-2) is on record?
Its potency estimated from few doses is 211 nM.

And the potency estimated from few doses ([7]; compound concentrations: 100 nM and 1000 nM (sheet 'Samples'), CATDS: 3.7293479964616502E-2)?
The potency estimated from few doses was 113 nM.

What about the potency estimated from few doses ([8]; compound concentrations: 100 nM and 1000 nM (sheet 'Samples'), CATDS: 2.51104508673669E-2) of the same compound?
The potency estimated from few doses was 479 nM.

And the potency estimated from few doses ([14]; compound concentrations: 100 nM and 1000 nM (sheet 'Samples'), CATDS: 2.2541605457452998E-2)?
The potency estimated from few doses was 773 nM.

What about the potency estimated from few doses ([11]; compound concentrations: 100 nM and 1000 nM (sheet 'Samples'), CATDS: 2.26052406331183E-2) of the same compound?
Its potency estimated from few doses is 762 nM.

With Cc1ccc(O)cc1Nc1ccnc2cc(-c3ccc(CN4CCCCC4)o3)ccc12 [GW557777X] as the compound, how does the potency estimated from few doses ([3]; compound concentrations: 100 nM and 1000 nM (sheet 'Samples'), CATDS: 2.1920480328631101E-2) read?
Its potency estimated from few doses is 73.2 nM.

And the potency estimated from few doses ([6]; compound concentrations: 100 nM and 1000 nM (sheet 'Samples'), CATDS: 1.39203861332134E-2)?
The potency estimated from few doses was 800 nM.

What about the potency estimated from few doses ([7]; compound concentrations: 100 nM and 1000 nM (sheet 'Samples'), CATDS: 3.4723791615605203E-2) of the same compound?
The potency estimated from few doses was 15.6 nM.

And the potency estimated from few doses ([8]; compound concentrations: 100 nM and 1000 nM (sheet 'Samples'), CATDS: 9.2243435191231293E-2)?
Its potency estimated from few doses is 1.47 nM.

And the potency estimated from few doses ([14]; compound concentrations: 100 nM and 1000 nM (sheet 'Samples'), CATDS: 1.3507307153085599E-2)?
Its potency estimated from few doses is 1020 nM.

And the potency estimated from few doses ([13]; CATDS: 2.1213632342937001E-2)?
The potency estimated from few doses was 83.5 nM.

And the potency estimated from few doses ([11]; compound concentrations: 100 nM and 1000 nM (sheet 'Samples'), CATDS: 1.55635860325104E-2)?
The potency estimated from few doses was 377 nM.

Which potency estimated from few doses [14, 20] does the source give for CS(=O)(=O)Cc1ccc(Nc2nccc(-c3c(-c4cccc(NC(=O)C5CCCCC5)c4)nn4ncccc34)n2)cc1 [GSK350559A] here?
The potency estimated from few doses was 995 nM.

NC1=NC(=O)/C(=C/c2ccc3ncccc3c2)S1 [RO4569139-000] was tested. Which potency estimated from few doses ([1]; CATDS: 8.9240627559774202E-2) did it give?
The potency estimated from few doses was 708 nM.

Which results are given for CS(=O)(=O)CCNCc1ccc(-c2ccc3ncnc(Nc4ccc(OCc5cccc(F)c5)c(C(F)(F)F)c4)c3c2)o1 [GW576484X]?
potency estimated from few doses ([2]; CATDS: 4.8644382119909499E-2): 2100 nM; potency estimated from few doses ([7]; compound concentrations: 100 nM and 1000 nM (sheet 'Samples'), CATDS: 6.1198720687785702E-2): 1290 nM; potency estimated from few doses ([5]; CATDS: 5.8358702635658101E-2): 1410 nM

Which results are given for Cl.Cl.Cl.c1ccc(Oc2ccc(Nc3ccnc4cc(-c5ccc(CN6CCNCC6)o5)ccc34)cc2)nc1.c1ccc(Oc2ccc(Nc3ccnc4cc(-c5ccc(CN6CCNCC6)o5)ccc34)cc2)nc1 [GW567142A]?
potency estimated from few doses [15]: 2040 nM; potency estimated from few doses ([2]; CATDS: 1.79490160981602E-2): 1660 nM; potency estimated from few doses ([16]; CATDS: 1.6285845495215501E-2): 2450 nM; potency estimated from few doses [17]: 111 nM; potency estimated from few doses ([5]; CATDS: 1.8917557706548099E-2): 1380 nM

For NC(=O)c1cccc(Nc2nccc(Nc3cccc4[nH]ncc34)n2)c1 [GW782612X], which potency estimated from few doses ([6]; compound concentrations: 100 nM and 1000 nM (sheet 'Samples'), CATDS: 3.15347900030735E-2) is on record?
The potency estimated from few doses was 2580 nM.

And the potency estimated from few doses ([11]; compound concentrations: 100 nM and 1000 nM (sheet 'Samples'), CATDS: 5.60805138513292E-2)?
Its potency estimated from few doses is 406 nM.

CC(C)c1nc(-c2cccc(NS(=O)(=O)c3ccccc3)c2)c(-c2ccnc(Nc3ccc4c(c3)CN(C)CC4)n2)s1 [GSK1649598A] was tested. Which potency estimated from few doses ([16]; CATDS: 3.5928247701673299E-2) did it give?
The potency estimated from few doses was 112 nM.

And the potency estimated from few doses [18]?
The potency estimated from few doses was 124 nM.

What about the potency estimated from few doses ([19]; CATDS: 3.80366995063171E-2) of the same compound?
Its potency estimated from few doses is 101 nM.

And the potency estimated from few doses ([9]; compound concentrations: 100 nM and 1000 nM (sheet 'Samples'), CATDS: 1.8057075383437201E-2)?
The potency estimated from few doses was 489 nM.

And the potency estimated from few doses ([14]; compound concentrations: 100 nM and 1000 nM (sheet 'Samples'), CATDS: 1.55100813228086E-2)?
Its potency estimated from few doses is 772 nM.

What about the potency estimated from few doses ([12]; CATDS: 4.8867140762819797E-2) of the same compound?
The potency estimated from few doses was 66.8 nM.

And the potency estimated from few doses ([13]; CATDS: 5.2743679485786801E-2)?
The potency estimated from few doses was 59.3 nM.

How did the potency estimated from few doses ([1]; CATDS: 7.2632093710390006E-2) turn out when O=C1N=C(NCCc2cccc(Cl)c2)S/C1=C\c1ccc2ncccc2c1 [RO4509201-000] was run?
The potency estimated from few doses was 736 nM.

How did the potency estimated from few doses ([19]; CATDS: 4.9375621350065603E-2) turn out when CNC1=NC(=O)/C(=C/c2ccc3ncccc3c2)S1 [RO4595949-000] was run?
The potency estimated from few doses was 2150 nM.

And the potency estimated from few doses ([1]; CATDS: 6.3201453255696996E-2)?
The potency estimated from few doses was 790 nM.

What about the potency estimated from few doses ([13]; CATDS: 5.1323444817528999E-2) of the same compound?
Its potency estimated from few doses is 1770 nM.

Source: publication PMC11062922 (Nature Chemical Biology, 2023)
